Reference: the supplement of paper PMC6555819

Tests used:
Assay in all cases: PBM binding z-score (relative to random genomic background probes); higher = stronger binding; sequences stand for … in GC…GCGATTGACAGCGTAGAATGAAGG
[1] = system: FXR:RXRa (NR concentration 270 nM, RXRa partner concentration 90 nM)
Procedure, shortened: (§1)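 Custom Agilent 4×180K protein-binding microarrays carried double-stranded probes, each with a 34-nt variable region. These regions held direct-repeat seeds, single-nucleotide variants, half-site ablations and random human genomic background sequences. Ligand-free nuclear receptor dimers were incubated on the arrays for 1 h, antibodies against each partner (one per run) detected binding, and scanned fluorescence was regression-normalized. Binding z-scores take the random background probes as reference.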

[2] = system: LXRa:RXRa (NR concentration 270 nM, RXRa partner concentration 90 nM)
Procedure, shortened: as §1

[3] = system: LXRa homodimer (NR concentration 270 nM)
Procedure, shortened: as §1

[4] = system: LXRb:RXRa (NR concentration 270 nM, RXRa partner concentration 90 nM)
Procedure, shortened: as §1

[5] = system: LXRb homodimer (NR concentration 270 nM)
Procedure, shortened: as §1

[6] = system: PPARa:RXRa (NR concentration 270 nM, RXRa partner concentration 90 nM)
Procedure, shortened: as §1

[7] = system: PPARg:RXRa (NR concentration 180 nM, RXRa partner concentration 90 nM)
Procedure, shortened: as §1

[8] = system: PPARg:RXRa 270nM:90nM, anti-RXR (NR concentration 270 nM, RXRa partner concentration 90 nM)
Procedure, shortened: as §1

[9] = system: PPARg:RXRa 30nM:10nM, anti-RXR (NR concentration 30 nM, RXRa partner concentration 10 nM)
Procedure, shortened: as §1

[10] = system: PPARg:RXRa 90nM:30nM, anti-RXR (NR concentration 90 nM, RXRa partner concentration 30 nM)
Procedure, shortened: as §1

[11] = system: PPARg:RXRa DBDmut IVT, anti-RXR (DBD mutation: RXRa K156A/R161A, NR concentration 270 nM, RXRa partner concentration 90 nM)
Procedure, shortened: as §1

[12] = system: PPARg:RXRa IVT, anti-PPARg (NR concentration 270 nM, RXRa partner concentration 90 nM)
Procedure, shortened: as §1

[13] = system: PPARg DBDmut:RXRa IVT, anti-PPARg (DBD mutation: PPARg1 K132A/R137A, NR concentration 270 nM, RXRa partner concentration 90 nM)
Procedure, shortened: as §1

[14] = system: PPARg DBDmut IVT, anti-PPARg (DBD mutation: PPARg1 K132A/R137A, NR concentration 270 nM)
Procedure, shortened: as §1

[15] = system: PPARg homodimer (NR concentration 180 nM)
Procedure, shortened: as §1

[16] = system: PXR:RXRa (NR concentration 270 nM, RXRa partner concentration 90 nM)
Procedure, shortened: as §1

[17] = system: PXR homodimer (NR concentration 270 nM)
Procedure, shortened: as §1

[18] = system: RARa:RXR (NR concentration 270 nM, RXRa partner concentration 90 nM)
Procedure, shortened: as §1

[19] = system: RARa homodimer (NR concentration 270 nM)
Procedure, shortened: as §1

[20] = system: RARb:RXRa (NR concentration 270 nM, RXRa partner concentration 90 nM)
Procedure, shortened: as §1

TCTGCTAGGTCAGTTGGTCAGCTATCGAGCTGCC
PBM binding z-score [1]: 0.915 | PBM binding z-score [2]: 0.538 | PBM binding z-score [3]: -0.72 | PBM binding z-score [4]: 0.193 | PBM binding z-score [5]: 0.35 | PBM binding z-score [6]: 1.26 | PBM binding z-score [7]: 0.224 | PBM binding z-score [8]: 1.72 | PBM binding z-score [9]: 1.21 | PBM binding z-score [10]: 1.45 | PBM binding z-score [11]: 2.46 | PBM binding z-score [12]: 3.27 | PBM binding z-score [13]: 0.301 | PBM binding z-score [14]: 0.371 | PBM binding z-score [15]: 0.0545 | PBM binding z-score [16]: 0.289 | PBM binding z-score [17]: -0.818 | PBM binding z-score [18]: 0.544 | PBM binding z-score [19]: -1.27 | PBM binding z-score [20]: 3.39

GCTATTAGTTGAAAGGGGAACCGAATGATTCTCG
PBM binding z-score [1]: 0.138 | PBM binding z-score [2]: 0.218 | PBM binding z-score [3]: -0.112 | PBM binding z-score [4]: -0.0843 | PBM binding z-score [5]: -0.157 | PBM binding z-score [6]: 0.798 | PBM binding z-score [7]: 1.19 | PBM binding z-score [8]: 3.07 | PBM binding z-score [9]: 1.25 | PBM binding z-score [10]: 2.62 | PBM binding z-score [11]: 0.8 | PBM binding z-score [12]: 0.272 | PBM binding z-score [13]: -0.324 | PBM binding z-score [14]: -0.088 | PBM binding z-score [15]: 0.558 | PBM binding z-score [16]: -0.107 | PBM binding z-score [17]: 0.237 | PBM binding z-score [18]: 0.154 | PBM binding z-score [19]: 0.912 | PBM binding z-score [20]: 0.185

CCTGCTAGGTCAATGGTCAGCGAAAGCAGCTCGC
PBM binding z-score [1]: 2.75 | PBM binding z-score [2]: 2.4 | PBM binding z-score [3]: -0.241 | PBM binding z-score [4]: 1.4 | PBM binding z-score [5]: 0.134 | PBM binding z-score [6]: 3.37 | PBM binding z-score [7]: 5.06 | PBM binding z-score [8]: 5.2 | PBM binding z-score [9]: 3.2 | PBM binding z-score [10]: 5.18 | PBM binding z-score [11]: 4.19 | PBM binding z-score [12]: 4.06 | PBM binding z-score [13]: 0.555 | PBM binding z-score [14]: -0.25 | PBM binding z-score [15]: 1.7 | PBM binding z-score [16]: 0.865 | PBM binding z-score [17]: -0.255 | PBM binding z-score [18]: 1.87 | PBM binding z-score [19]: -0.0474 | PBM binding z-score [20]: 3.71

GCAGACAGGTGAAACGCAGGTAACACAGGGTGGC
PBM binding z-score [1]: -0.0327 | PBM binding z-score [2]: -0.0189 | PBM binding z-score [3]: -0.439 | PBM binding z-score [4]: -0.317 | PBM binding z-score [5]: -1.1 | PBM binding z-score [6]: 0.885 | PBM binding z-score [7]: 0.859 | PBM binding z-score [8]: 0.128 | PBM binding z-score [9]: -0.52 | PBM binding z-score [10]: -0.381 | PBM binding z-score [11]: 0.623 | PBM binding z-score [12]: 0.202 | PBM binding z-score [13]: 0.00158 | PBM binding z-score [14]: -0.396 | PBM binding z-score [15]: -0.0973 | PBM binding z-score [16]: 0.067 | PBM binding z-score [17]: -0.211 | PBM binding z-score [18]: 0.594 | PBM binding z-score [19]: -0.376 | PBM binding z-score [20]: 0.622

CAAACTAGGTCATCCAGGACAGTGAATACATTGA
PBM binding z-score [1]: 4.46 | PBM binding z-score [2]: 3.23 | PBM binding z-score [3]: 1.22 | PBM binding z-score [4]: 2.51 | PBM binding z-score [5]: 0.932 | PBM binding z-score [6]: 5.12 | PBM binding z-score [7]: 8.08 | PBM binding z-score [8]: 6.82 | PBM binding z-score [9]: 4.42 | PBM binding z-score [10]: 6.36 | PBM binding z-score [11]: 8.23 | PBM binding z-score [12]: 8.47 | PBM binding z-score [13]: 4.2 | PBM binding z-score [14]: 2.88 | PBM binding z-score [15]: 2.69 | PBM binding z-score [16]: 2.23 | PBM binding z-score [17]: 1.49 | PBM binding z-score [18]: 2.85 | PBM binding z-score [19]: 1.49 | PBM binding z-score [20]: 3.84

CGAACGAGGGCAAGAGTTGATAGCAAATGCCGAT
PBM binding z-score [1]: 0.442 | PBM binding z-score [2]: 0.206 | PBM binding z-score [3]: -0.493 | PBM binding z-score [4]: 0.236 | PBM binding z-score [5]: -0.921 | PBM binding z-score [6]: 1.52 | PBM binding z-score [7]: 2.3 | PBM binding z-score [8]: 2.48 | PBM binding z-score [9]: 0.687 | PBM binding z-score [10]: 1.92 | PBM binding z-score [11]: 3.38 | PBM binding z-score [12]: 2.22 | PBM binding z-score [13]: 0.196 | PBM binding z-score [14]: -0.307 | PBM binding z-score [15]: 0.163 | PBM binding z-score [16]: 0.404 | PBM binding z-score [17]: -0.197 | PBM binding z-score [18]: 0.316 | PBM binding z-score [19]: -0.216 | PBM binding z-score [20]: 2.38

CCTATTAGTTGACCATCAGGGCAACCGAAGCTCG
PBM binding z-score [1]: 0.442 | PBM binding z-score [2]: 0.292 | PBM binding z-score [3]: 0.822 | PBM binding z-score [4]: 0.105 | PBM binding z-score [5]: 0.434 | PBM binding z-score [6]: 0.136 | PBM binding z-score [7]: 0.185 | PBM binding z-score [8]: 0.164 | PBM binding z-score [9]: -0.404 | PBM binding z-score [10]: 0.121 | PBM binding z-score [11]: 0.536 | PBM binding z-score [12]: 0.814 | PBM binding z-score [13]: 0.556 | PBM binding z-score [14]: 0.943 | PBM binding z-score [15]: 1.44 | PBM binding z-score [16]: 0.0854 | PBM binding z-score [17]: 0.589 | PBM binding z-score [18]: 0.0403 | PBM binding z-score [19]: 1.51 | PBM binding z-score [20]: 1.07

GGAAAGAGGGCAAGTTGATAGCAGAGTTTGATGG
PBM binding z-score [1]: 1.6 | PBM binding z-score [2]: 1.58 | PBM binding z-score [3]: 0.345 | PBM binding z-score [4]: 1.25 | PBM binding z-score [5]: 0.718 | PBM binding z-score [6]: 2.15 | PBM binding z-score [7]: 1.14 | PBM binding z-score [8]: 1.59 | PBM binding z-score [9]: 0.606 | PBM binding z-score [10]: 1.04 | PBM binding z-score [11]: 3.57 | PBM binding z-score [12]: 2.18 | PBM binding z-score [13]: 0.748 | PBM binding z-score [14]: -0.108 | PBM binding z-score [15]: 1.67 | PBM binding z-score [16]: 1.29 | PBM binding z-score [17]: 1.23 | PBM binding z-score [18]: 0.849 | PBM binding z-score [19]: 1.34 | PBM binding z-score [20]: 2.93

CCCAGCAGGCCAGGGTCACTCAAGCATTTCGCTT
PBM binding z-score [1]: 2.03 | PBM binding z-score [2]: 1.48 | PBM binding z-score [3]: -0.513 | PBM binding z-score [4]: 1.61 | PBM binding z-score [5]: -0.79 | PBM binding z-score [6]: 2.8 | PBM binding z-score [7]: 0.0881 | PBM binding z-score [8]: 0.885 | PBM binding z-score [9]: -1.03 | PBM binding z-score [10]: 0.0104 | PBM binding z-score [11]: -0.567 | PBM binding z-score [12]: 0.512 | PBM binding z-score [13]: -1.55 | PBM binding z-score [14]: -1.26 | PBM binding z-score [15]: 0.406 | PBM binding z-score [16]: 2.46 | PBM binding z-score [17]: -0.562 | PBM binding z-score [18]: 3.22 | PBM binding z-score [19]: -0.754 | PBM binding z-score [20]: 2.62

TCTTGTAGATGAATAGAGGTTAAGAAAGTGCGCT
PBM binding z-score [1]: 1.46 | PBM binding z-score [2]: 3.5 | PBM binding z-score [3]: 0.638 | PBM binding z-score [4]: 1.98 | PBM binding z-score [5]: 0.559 | PBM binding z-score [6]: 1.93 | PBM binding z-score [7]: 0.366 | PBM binding z-score [8]: 2.17 | PBM binding z-score [9]: 3.31 | PBM binding z-score [10]: 2.67 | PBM binding z-score [11]: 2.5 | PBM binding z-score [12]: 1.18 | PBM binding z-score [13]: 0.58 | PBM binding z-score [14]: 0.95 | PBM binding z-score [15]: 0.765 | PBM binding z-score [16]: 3.01 | PBM binding z-score [17]: 0.505 | PBM binding z-score [18]: 1.86 | PBM binding z-score [19]: 1.12 | PBM binding z-score [20]: 1.01

CCTCGGAGGACAACAGGAGGGCAGAGCTGCCAGA
PBM binding z-score [1]: -0.363 | PBM binding z-score [2]: -0.203 | PBM binding z-score [3]: -0.39 | PBM binding z-score [4]: -0.91 | PBM binding z-score [5]: -0.963 | PBM binding z-score [6]: -0.724 | PBM binding z-score [7]: -0.101 | PBM binding z-score [8]: -1.25 | PBM binding z-score [9]: -1.32 | PBM binding z-score [10]: -1.32 | PBM binding z-score [11]: -0.405 | PBM binding z-score [12]: -0.306 | PBM binding z-score [13]: -2.18 | PBM binding z-score [14]: -1.69 | PBM binding z-score [15]: -0.00297 | PBM binding z-score [16]: -0.394 | PBM binding z-score [17]: -0.631 | PBM binding z-score [18]: -0.517 | PBM binding z-score [19]: -0.328 | PBM binding z-score [20]: 1.73
